The supplement of paper PMC11732987, “Enantioselective OTUD7B fragment discovery through chemoproteomics screening and high-throughput optimisation” (Communications Chemistry, 2025)

How the values were obtained:
Test in all cases: log2 ratio of Biotin-Ahx-Ub-VS probe labelling (fragment/DMSO); higher = less target engagement (more negative = stronger competition), active = hit call of the paper (q ≤ 0.05, log2 ratio ≤ -1)
Settings in all cases: compound concentration: 200 uM; treatment time: 3 h
USP19 = molecular target: T1, USP19 (UniProt O94966)
T1 sequence (whole entry): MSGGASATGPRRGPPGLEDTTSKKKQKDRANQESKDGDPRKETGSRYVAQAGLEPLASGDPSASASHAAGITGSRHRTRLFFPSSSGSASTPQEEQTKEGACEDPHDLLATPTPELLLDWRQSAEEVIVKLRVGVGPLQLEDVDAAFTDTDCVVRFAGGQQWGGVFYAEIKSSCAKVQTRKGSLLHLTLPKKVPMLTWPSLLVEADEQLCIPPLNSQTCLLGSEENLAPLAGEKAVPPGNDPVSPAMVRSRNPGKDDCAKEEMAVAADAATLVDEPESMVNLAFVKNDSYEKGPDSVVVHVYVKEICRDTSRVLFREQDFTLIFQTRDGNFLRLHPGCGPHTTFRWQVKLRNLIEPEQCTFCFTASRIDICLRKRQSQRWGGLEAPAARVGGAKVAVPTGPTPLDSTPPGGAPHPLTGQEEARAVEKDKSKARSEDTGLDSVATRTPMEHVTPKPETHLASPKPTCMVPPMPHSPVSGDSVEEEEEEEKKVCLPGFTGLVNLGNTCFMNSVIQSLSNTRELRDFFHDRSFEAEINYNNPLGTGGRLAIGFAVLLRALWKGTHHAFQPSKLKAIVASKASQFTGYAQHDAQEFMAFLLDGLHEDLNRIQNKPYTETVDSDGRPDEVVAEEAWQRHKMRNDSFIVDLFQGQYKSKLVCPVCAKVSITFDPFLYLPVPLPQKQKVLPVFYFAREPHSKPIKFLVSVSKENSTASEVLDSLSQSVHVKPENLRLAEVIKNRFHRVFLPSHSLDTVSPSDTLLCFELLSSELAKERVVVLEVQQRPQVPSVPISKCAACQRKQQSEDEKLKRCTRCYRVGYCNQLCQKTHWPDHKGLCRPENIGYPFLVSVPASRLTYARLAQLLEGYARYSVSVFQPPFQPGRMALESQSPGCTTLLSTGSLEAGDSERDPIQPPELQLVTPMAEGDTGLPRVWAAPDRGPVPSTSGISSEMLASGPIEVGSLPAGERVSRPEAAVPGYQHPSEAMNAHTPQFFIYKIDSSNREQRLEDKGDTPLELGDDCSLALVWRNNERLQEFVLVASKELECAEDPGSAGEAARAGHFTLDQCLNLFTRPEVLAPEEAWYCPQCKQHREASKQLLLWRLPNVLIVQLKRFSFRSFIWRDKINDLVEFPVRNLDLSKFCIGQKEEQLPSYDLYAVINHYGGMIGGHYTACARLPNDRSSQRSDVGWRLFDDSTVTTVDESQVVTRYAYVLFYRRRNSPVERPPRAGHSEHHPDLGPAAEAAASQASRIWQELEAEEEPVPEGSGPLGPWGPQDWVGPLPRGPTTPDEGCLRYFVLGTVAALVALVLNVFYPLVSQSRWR
In short: (§1)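 Each value is an average log2 ratio of fragment to vehicle, tested by unpaired t-test. The underlying Spectronaut label-free quantities were global-median-normalised, and only proteins with ≥2 unique peptides were included. Triplicate HEK293T lysate samples (495 µg) were exposed to fragment at 200 µM or vehicle for 3 h, then to Biotin-Ahx-Ub-VS at 0.5 µM final for 1 h, before NeutrAvidin enrichment of labelled DUBs, LysC and trypsin digestion, and diaPASEF LC-MS/MS.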

USP22 = molecular target: T2, USP22 (UniProt Q9UPT9)
T2 sequence (whole entry): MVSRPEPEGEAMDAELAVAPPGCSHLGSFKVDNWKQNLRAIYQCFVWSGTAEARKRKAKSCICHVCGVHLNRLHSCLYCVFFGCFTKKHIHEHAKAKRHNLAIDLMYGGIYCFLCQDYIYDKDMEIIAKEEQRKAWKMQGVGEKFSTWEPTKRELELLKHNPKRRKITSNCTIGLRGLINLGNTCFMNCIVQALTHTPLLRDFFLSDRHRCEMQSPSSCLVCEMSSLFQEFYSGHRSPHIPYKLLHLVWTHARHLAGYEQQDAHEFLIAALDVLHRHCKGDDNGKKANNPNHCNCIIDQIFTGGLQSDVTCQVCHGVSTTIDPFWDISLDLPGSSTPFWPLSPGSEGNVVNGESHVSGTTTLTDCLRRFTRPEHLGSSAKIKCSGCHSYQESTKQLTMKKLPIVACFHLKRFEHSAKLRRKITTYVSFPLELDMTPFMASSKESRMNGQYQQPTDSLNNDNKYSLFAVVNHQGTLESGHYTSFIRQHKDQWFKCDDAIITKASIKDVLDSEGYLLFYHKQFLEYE
In short: as §1

USP24 = USP24 (UniProt Q9UPU5)
In short: as §1

USP25 = molecular target: T3, USP25 (UniProt Q9UHP3)
T3 sequence (whole entry): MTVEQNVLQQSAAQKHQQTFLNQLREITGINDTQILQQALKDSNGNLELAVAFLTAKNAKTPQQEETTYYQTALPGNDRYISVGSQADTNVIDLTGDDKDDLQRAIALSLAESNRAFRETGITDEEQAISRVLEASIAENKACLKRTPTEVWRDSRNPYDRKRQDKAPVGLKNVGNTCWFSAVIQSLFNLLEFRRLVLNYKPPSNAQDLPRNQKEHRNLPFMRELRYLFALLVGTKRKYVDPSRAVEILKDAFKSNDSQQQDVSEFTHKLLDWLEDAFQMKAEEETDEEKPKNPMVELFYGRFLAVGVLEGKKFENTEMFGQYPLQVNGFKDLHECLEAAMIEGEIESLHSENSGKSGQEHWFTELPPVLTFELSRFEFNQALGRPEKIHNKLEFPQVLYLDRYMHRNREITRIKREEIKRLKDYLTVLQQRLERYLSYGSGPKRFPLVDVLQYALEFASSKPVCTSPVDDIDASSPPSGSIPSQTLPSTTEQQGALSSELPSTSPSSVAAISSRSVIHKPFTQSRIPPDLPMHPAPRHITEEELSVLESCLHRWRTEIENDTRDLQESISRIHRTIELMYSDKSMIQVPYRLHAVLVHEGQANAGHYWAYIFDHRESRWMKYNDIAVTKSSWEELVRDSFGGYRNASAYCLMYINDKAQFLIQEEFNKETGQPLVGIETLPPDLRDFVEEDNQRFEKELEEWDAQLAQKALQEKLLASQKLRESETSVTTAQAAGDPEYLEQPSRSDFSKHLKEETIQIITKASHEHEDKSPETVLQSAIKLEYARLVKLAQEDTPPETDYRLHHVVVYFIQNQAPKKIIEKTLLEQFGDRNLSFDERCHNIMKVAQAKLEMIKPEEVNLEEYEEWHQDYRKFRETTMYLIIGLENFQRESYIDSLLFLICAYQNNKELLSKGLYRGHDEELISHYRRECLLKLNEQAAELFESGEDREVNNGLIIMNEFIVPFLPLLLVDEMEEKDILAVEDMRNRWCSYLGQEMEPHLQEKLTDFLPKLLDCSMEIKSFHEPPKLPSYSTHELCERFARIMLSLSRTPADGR
In short: as §1

USP28 = molecular target: T4, USP28 (UniProt Q96RU2)
T4 sequence (whole entry): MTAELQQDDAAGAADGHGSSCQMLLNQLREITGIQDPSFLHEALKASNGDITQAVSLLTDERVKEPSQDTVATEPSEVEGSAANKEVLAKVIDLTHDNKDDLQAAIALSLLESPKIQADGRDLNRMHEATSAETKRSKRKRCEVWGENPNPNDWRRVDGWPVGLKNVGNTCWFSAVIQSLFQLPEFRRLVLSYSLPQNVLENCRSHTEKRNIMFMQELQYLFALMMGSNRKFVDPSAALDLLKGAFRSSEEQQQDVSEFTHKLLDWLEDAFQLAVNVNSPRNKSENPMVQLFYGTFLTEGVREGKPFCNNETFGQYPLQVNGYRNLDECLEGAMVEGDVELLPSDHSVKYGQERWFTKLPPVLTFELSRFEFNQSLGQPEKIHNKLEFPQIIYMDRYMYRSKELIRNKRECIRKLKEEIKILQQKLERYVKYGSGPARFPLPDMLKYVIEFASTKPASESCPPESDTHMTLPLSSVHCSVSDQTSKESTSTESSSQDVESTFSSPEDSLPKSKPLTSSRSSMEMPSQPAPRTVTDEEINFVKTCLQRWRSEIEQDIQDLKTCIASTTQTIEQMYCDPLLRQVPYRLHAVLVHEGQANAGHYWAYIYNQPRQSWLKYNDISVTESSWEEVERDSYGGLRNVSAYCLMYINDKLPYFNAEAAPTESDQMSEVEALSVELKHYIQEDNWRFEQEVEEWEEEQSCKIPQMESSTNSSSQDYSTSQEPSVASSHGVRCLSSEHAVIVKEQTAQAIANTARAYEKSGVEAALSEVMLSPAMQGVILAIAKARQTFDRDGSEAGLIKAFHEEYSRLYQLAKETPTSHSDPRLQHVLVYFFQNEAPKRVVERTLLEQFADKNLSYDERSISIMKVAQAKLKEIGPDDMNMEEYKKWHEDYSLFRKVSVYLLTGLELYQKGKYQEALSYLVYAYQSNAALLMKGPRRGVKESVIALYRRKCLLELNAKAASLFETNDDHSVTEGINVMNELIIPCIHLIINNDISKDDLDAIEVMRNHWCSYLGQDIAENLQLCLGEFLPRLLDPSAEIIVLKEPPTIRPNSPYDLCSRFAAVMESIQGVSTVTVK
In short: as §1

Measured: log2 ratio of Biotin-Ahx-Ub-VS probe labelling

Sequence of USP24 (Q9UPU5 whole entry): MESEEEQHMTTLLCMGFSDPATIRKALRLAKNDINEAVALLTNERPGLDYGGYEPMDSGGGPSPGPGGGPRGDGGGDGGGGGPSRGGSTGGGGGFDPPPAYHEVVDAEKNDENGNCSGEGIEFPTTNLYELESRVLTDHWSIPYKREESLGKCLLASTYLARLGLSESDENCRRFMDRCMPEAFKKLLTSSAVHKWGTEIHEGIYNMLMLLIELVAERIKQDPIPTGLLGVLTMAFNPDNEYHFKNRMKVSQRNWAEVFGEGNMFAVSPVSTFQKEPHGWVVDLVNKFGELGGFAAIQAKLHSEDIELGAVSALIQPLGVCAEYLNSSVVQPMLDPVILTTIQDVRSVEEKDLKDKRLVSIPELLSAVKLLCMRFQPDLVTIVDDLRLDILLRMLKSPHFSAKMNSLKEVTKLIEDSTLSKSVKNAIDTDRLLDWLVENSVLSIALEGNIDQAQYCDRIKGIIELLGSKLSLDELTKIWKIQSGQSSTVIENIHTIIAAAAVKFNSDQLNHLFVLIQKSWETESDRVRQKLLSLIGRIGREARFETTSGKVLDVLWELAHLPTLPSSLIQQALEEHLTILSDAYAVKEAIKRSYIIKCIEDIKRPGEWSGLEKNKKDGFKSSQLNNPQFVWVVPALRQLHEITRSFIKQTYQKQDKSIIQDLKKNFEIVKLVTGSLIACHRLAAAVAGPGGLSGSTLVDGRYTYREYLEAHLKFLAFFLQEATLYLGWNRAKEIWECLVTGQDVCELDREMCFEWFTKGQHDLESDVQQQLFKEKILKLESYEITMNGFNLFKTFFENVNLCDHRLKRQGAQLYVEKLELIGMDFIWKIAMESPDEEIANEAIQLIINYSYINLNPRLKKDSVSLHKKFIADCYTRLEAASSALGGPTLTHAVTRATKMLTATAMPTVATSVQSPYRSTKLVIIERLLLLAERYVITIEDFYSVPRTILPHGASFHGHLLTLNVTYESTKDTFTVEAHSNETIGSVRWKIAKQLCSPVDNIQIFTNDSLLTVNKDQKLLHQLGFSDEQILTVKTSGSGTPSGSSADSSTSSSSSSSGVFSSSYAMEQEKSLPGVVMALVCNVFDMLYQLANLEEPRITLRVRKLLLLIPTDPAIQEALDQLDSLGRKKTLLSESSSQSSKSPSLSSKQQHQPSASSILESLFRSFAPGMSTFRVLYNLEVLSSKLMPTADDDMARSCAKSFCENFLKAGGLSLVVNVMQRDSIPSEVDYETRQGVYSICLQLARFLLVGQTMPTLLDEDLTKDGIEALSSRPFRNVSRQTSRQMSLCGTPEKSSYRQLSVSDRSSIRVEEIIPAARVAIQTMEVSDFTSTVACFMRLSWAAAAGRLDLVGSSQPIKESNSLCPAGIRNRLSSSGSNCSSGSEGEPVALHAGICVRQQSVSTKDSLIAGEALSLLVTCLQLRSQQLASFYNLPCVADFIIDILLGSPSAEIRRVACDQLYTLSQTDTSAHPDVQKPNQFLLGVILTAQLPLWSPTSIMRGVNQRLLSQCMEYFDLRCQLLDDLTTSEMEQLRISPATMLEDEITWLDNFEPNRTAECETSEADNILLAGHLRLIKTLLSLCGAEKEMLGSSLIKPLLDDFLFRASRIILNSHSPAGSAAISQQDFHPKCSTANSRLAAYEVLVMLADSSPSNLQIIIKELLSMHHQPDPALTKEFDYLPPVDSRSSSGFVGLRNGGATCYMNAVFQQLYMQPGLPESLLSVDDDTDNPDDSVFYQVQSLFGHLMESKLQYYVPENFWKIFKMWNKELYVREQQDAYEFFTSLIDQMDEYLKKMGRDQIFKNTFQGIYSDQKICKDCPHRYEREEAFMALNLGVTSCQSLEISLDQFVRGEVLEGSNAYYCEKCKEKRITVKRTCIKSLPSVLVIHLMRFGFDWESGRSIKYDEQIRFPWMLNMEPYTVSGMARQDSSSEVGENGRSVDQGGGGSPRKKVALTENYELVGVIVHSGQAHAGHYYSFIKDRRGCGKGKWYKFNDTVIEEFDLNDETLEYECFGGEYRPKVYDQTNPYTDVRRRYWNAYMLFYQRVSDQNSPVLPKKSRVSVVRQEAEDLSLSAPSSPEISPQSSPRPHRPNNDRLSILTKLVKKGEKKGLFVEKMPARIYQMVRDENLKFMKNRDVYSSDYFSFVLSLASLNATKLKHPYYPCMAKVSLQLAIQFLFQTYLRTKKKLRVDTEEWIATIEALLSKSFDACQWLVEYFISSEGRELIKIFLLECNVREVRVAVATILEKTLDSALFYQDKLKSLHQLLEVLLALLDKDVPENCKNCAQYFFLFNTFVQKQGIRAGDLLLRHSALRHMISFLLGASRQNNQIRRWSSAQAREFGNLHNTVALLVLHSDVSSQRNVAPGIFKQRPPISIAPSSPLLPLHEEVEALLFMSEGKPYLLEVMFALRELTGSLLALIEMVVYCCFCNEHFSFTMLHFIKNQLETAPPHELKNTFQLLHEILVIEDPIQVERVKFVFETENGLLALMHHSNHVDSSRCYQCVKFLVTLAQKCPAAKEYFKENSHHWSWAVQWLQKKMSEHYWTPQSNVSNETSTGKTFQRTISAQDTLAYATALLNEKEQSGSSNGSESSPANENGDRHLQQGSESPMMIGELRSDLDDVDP

Cl.O=C(CCl)N1CCc2ncncc2C1
inactive: USP19 -0.554 | USP22 -0.0201 | USP24 -0.491 | USP25 -0.276 | USP28 -0.582
